# ChEMBL document CHEMBL4513216, “Probing the Open Global Health Chemical Diversity Library for Multistage-Active Starting Points for Next-Generation Antimalarials” (ACS Infect Dis, 2020)
# About 8,600 (12%) of roughly 69,000 compounds showed an effect of 50% or more. This excerpt belongs to a sample that is enriched for strong results.
# System: Plasmodium berghei
# Test: Screen against P. berghei liver stage (PbLuc), transformed with Luciferase, at 10uM
# Assay type: functional, HepG2
# Conditions: tested at 10 uM
row,SMILES,INHIBITION [%]
1,N#Cc1ccnc(N2CCN(CC(O)c3ccccc3)CC2)c1 (stereo not given),-76.3
2,Cc1cc(CN2CCN(Cc3ccccc3F)CC2)no1,-4.35
3,Cc1cc(C)c2[nH]c(C(=O)NCCN3CCNC3=O)c(C)c2c1,-16.3
4,CCn1cc(NC(=O)NCCc2ccc3c(c2)OCO3)cn1,-23.9
5,COc1c(CNC2CCOc3c(Cl)cccc32)c(C)nn1C (stereo not given),77.8
6,Cn1ccc(C(=O)N2CCC(c3cc(CCO)n(C)n3)C2)n1 (stereo not given),-3.94
7,COc1ccc(-n2ccc(C(=O)NCCN3CCCCCC3)n2)cc1,51.1
8,CC(C)c1nc(CN2CCN(Cc3ccccn3)CC2)cs1,-53.5
9,COC(=O)CC(NC(=O)c1cccc(N2CCCC2=O)c1)C(=O)OC (stereo not given),2.55
10,Cn1ncc2c1C(COCC1CC1)N(Cc1ccoc1)CC2 (stereo not given),-29.3
11,CN(Cc1nnn(CC2CCC2)n1)C(=O)c1ccccc1,-19.1
12,c1cc(N2CCOCC(Cc3ccc4[nH]ccc4c3)C2)ncn1 (stereo not given),3.91
13,NC(=O)C1CCN(C(=O)c2ccn(-c3ccc(F)cc3)n2)C1 (stereo not given),16.1
14,CCNC(=O)CN1CCN(Cc2nc3c(F)cccc3n2CC)CC1,30.85
15,O=S(=O)(Cc1ccc(F)cc1)NCc1nnc2n1CCC2,68.9
16,O=C1CCCN1CCCC(=O)N1CCCC(Cc2cccnc2)C1 (stereo not given),41.2
17,CN(C)C1CCCN(C(=O)c2ccc3sc4c(c3c2)CCNC4=O)CC1 (stereo not given),60.3
18,CCCC(=O)NCc1cccc(C(=O)OC)c1,51.4
19,CN(CCc1ccccc1)Cc1cc(C(=O)N2CCN(C)C(=O)C2)no1,-13.2
20,COc1cc(C)c(C(C)NC(=O)NCCCn2cncn2)cc1OC (stereo not given),-19.4
21,CN1C(=O)[C@@H]2CC[C@H]1CN(c1ncnc3ccsc13)C2,-15.1
22,CN(Cc1ccco1)[C@@H]1CN(C(=O)C2CCOCC2)C[C@@H]2CCCO[C@@H]21,37.1

row,SMILES,INHIBITION [%]
1,Cc1cnc(N2CCCC3(CCCN3CC(=O)N(C)C)C2)nc1 (stereo not given),79.2
2,CCc1nc2c(s1)C(N(C)C(=O)c1csnn1)CCC2 (stereo not given),68
3,O=C(COCc1ccccc1Cl)N1CCN(c2ncccn2)CC1,-133
4,O=C(c1sccc1C1CC1)N1CCN(c2cnccn2)CC1,44
5,CO[C@@H]1CN(c2ccccc2)S(=O)(=O)[C@@]12CCN(S(C)(=O)=O)C2,39.6
6,CCCc1nnc2sc(C3CCS(=O)(=O)CC3)nn12,33
7,Cc1c(Br)cnn1CC(=O)Nc1ccon1,34.2
8,Cc1cc(C(=O)NCc2ccc(-c3n[nH]cc3C(=O)N(C)C)cc2)on1,39.35
9,Cc1nnc(NCc2cccnc2OCC(F)(F)F)c(C#N)c1C,-0.18
10,NC(=O)c1cnc2n1CCN(C(=O)c1ccc(-c3cc[nH]n3)cc1)C2,11.7
11,CCn1ccc(NC(=O)C2CCC(=O)N2Cc2ccc(C)o2)n1 (stereo not given),-20.8
12,CC(NCC(F)(F)F)c1ccc(S(C)(=O)=O)c(F)c1 (stereo not given),-45.3
13,CCC(=O)Nc1ccc(C(C)NC(=O)COC)cc1 (stereo not given),-68
14,Cc1nc(CCNC(=O)c2cc(C(C)C)nn2C)sc1C,81
15,O=C(NCCN1CCOCC1)NCc1ncc(-c2ccccc2)o1,2.37
16,CCCS(=O)(=O)N1CCn2cc(CNc3ccccn3)nc2C1,23.3
17,O=C(NCCCn1cncn1)N1CCCCCC1,20.45
18,CCN1CCN(CCNC(=O)c2ccn(-c3ccc(F)cc3)n2)CC1,60.2
19,O=C(NCc1ccc(C(=O)N2CCCC2)cc1)c1cn2c(n1)CNCC2,16.1
20,COc1ccc2c(c1)C(C(=O)NCCN1CCNC1=O)CC(=O)N2 (stereo not given),5.36
21,CC(=O)N1CCn2c(nnc2C2CCCCN2C(C)=O)C1 (stereo not given),-55
22,COC(=O)c1cccc2nc([C@H]3CCN(Cc4ccccc4F)C3)oc12,-61.5

row,SMILES,INHIBITION [%]
1,CS(=O)(=O)Cc1noc(CN2CCc3c(Cl)cccc3C2)n1,82.5
2,CC(C)(C)c1cnc(CN(Cc2cccnc2)CC2CCCO2)o1 (stereo not given),75.4
3,O=c1n(CCNCc2ccc(-c3ccccc3)cc2)nc2ccccn12,35.7
4,CCOC(=O)[C@@H]1[C@@H](c2ccccc2)CN2CCN(C(=O)N(C)C)C[C@H]12,32.1
5,O=C(C[C@@H]1COC[C@H]2CN(C(=O)c3cccnc3)C[C@@H]12)N1CCOCC1,-81.1
6,Cc1ccc(CN(Cc2ccncc2)C2CCN(C)CC2)s1,-6.73
7,Cc1nnc(CN2CCC3(CCC(=O)N(C4CCC(O)CC4)C3)CC2)o1 (stereo not given),26
8,Cc1onc(-c2ccncc2)c1C(=O)NC1CCCOC1 (stereo not given),10.8
9,CC(C)OCc1nn(C)c2c1CN(Cc1cccs1)CC2,35.8
10,O=C(c1cccc(S(=O)(=O)NC[C@@H]2C[C@H](F)CN2)c1)N1CCCCC1,46.1
11,COCCn1c2c(ccc1=O)CCN(C(=O)Cc1cccs1)CC2,-14.2
12,CCOCCC(=O)NCc1ccnc(NC2CC2)c1,41.5
13,COC1CCC[C@@H]2CN(Cc3csc(C)n3)C[C@H]12 (stereo not given in full),40.3
14,CC1CCN(CCNCc2cc(-c3ccccc3)cn3nnnc23)CC1,23.2
15,CCC(CC)C(=O)Nc1ccc2oc(=O)n(CCN(C)C)c2c1,50.8
16,CNS(=O)(=O)c1cccc(C(C)NCc2ccccc2)c1 (stereo not given),11.8
17,CC(C)N1CCc2c(C(=O)N3CCOCC3)nn(C)c2C1,42.1
18,Cc1nc(CN(Cc2cccs2)C2CCS(=O)(=O)C2)oc1C (stereo not given),19.5
19,O=C1NCCCC12CCN(c1nc3c(c(C(F)(F)F)n1)CCCC3)C2 (stereo not given),80.7
20,Cc1cc(C)n(CC2CCCN2C(=O)c2cnccn2)n1 (stereo not given),-3.7
21,CNC(=O)CN1CCCC12CCN(C(=O)c1ccoc1)CC2,56.8
22,CC(C)CS(=O)(=O)CC(=O)NC(C)c1nnc2n1CCC2 (stereo not given),31.3

row,SMILES,INHIBITION [%]
1,Cc1nc(O)c2nnn(C[C@H]3CCCN3C(=O)c3ccccc3F)c2n1,28
2,CCn1cnnc1CNC(=O)N(C)Cc1cccc(OC(F)F)c1,36.1
3,Cc1cccc(=O)n1CCC(=O)N1CCC2(CC1)OCCCC2O (stereo not given),24.2
4,O=C(Cc1ccccn1)N1CCC2(CC1)CN(c1ncccn1)CCO2,27.6
5,N#Cc1nccnc1N1CCC(OCCCc2ccccc2)C1 (stereo not given),72.3
6,CC(C)c1ccc(NC(=O)Cn2cc(I)cn2)cc1,82.2
7,CCOCC(=O)N1CCc2nc(C)nc(NC(C)C)c2CC1,32.1
8,COc1ccccc1CC(=O)NC(CC(=O)O)c1ccc(F)cc1 (stereo not given),32.3
9,CS(=O)(=O)NC[C@H]1Cn2c(-c3ccccc3)cnc2CO1,25.3
10,COC[C@]1(O)CCN(Cc2ccc(N(C)C)nc2)CC1(C)C,22.6
11,CCOc1ccc(-n2nc(C)c(CC(C)=O)c2C)cc1C(N)=O,52.8
12,COc1ccc(C)cc1CN1CCN(Cc2nccn2C)C(C)C1 (stereo not given),-78.3
13,CC(NCc1ccccc1Cl)c1ccc(OCC(=O)NC2CC2)cc1 (stereo not given),48.2
14,O=C(NCC1CC1)[C@H]1C[C@H]2OCC[C@H]2N(Cc2ccoc2)C1,35.3
15,Cc1cccnc1CN1CCOC(Cc2cccc3ccccc23)C1 (stereo not given),42.1
16,CC(=O)NCCC1CCCCN1S(=O)(=O)c1ccc2ccccc2c1 (stereo not given),29
17,CCn1nnc2c1C(COCC(=O)N(C)C)CN(Cc1ccoc1)C2 (stereo not given),53.4
18,Cc1ccc(C(NC(=O)CCCN2CCCCC2)C(=O)O)cc1 (stereo not given),-18.9
19,Cc1ccc(CNCC2CCCN2c2cccnn2)s1 (stereo not given),-19.9
20,CCC(CO)NCc1ccc(-c2ccccc2)o1 (stereo not given),50.8
21,Cc1cnn(CC2CCCCN2Cc2nc(C)c3ccccc3n2)c1 (stereo not given),36.1
22,CCn1nccc1CNC(=O)C1CCC1,21.8

row,SMILES,INHIBITION [%]
1,Cn1cncc1CNC1CC2(CCN(CC3CC3)CC2)c2ccccc21 (stereo not given),45.2
2,Cc1noc(C)c1C(=O)NCc1cccnc1N(C)C,-25.66
3,CCS(=O)(=O)N(C)c1ccc(C(=O)N2CCCC(C)C2)cc1 (stereo not given),60.1
4,COCC(NC(=O)c1cc(C)n(C)n1)c1cccc(C(F)(F)F)c1 (stereo not given),-0.532
5,Cn1cc(CN2CCC(CCC(=O)Nc3ccccc3Cl)CC2)cn1,34
6,CCCN1CCC(CC(=O)N2CCC(C(O)c3nccn3C)CC2)CC1 (stereo not given),6.69
7,Cc1cc(-c2nn(C)c(Cl)c2CN2CCOCC(O)C2)no1 (stereo not given),41.8
8,CC(C)(C)c1nc(CNc2ccccc2SCCC(N)=O)cs1,77.4
9,CC(c1cccc(F)c1)N1CCN(Cc2nccn2C)CC1 (stereo not given),-39.7
10,O=C(NCc1cccs1)C1CCCN(c2cc(-n3cncn3)ncn2)C1 (stereo not given),13.9
11,CC(C)c1nccn1-c1cccc(C2CCCN2S(=O)(=O)N(C)C)n1 (stereo not given),21.9
12,FC(F)(F)c1cc(NCCCn2cccn2)nc(-c2cccnc2)n1,15.1
13,Nc1nc(CN2CCN(c3nccs3)CC2)cs1,22.3
14,O=C(NCc1cccs1)[C@H]1CC[C@@H]2[C@@H](CCN2c2ncccn2)O1,-50.8
15,CN(C)C(=O)c1cnc2n1CCN(Cc1ccsc1)C2,3.11
16,O=S1(=O)c2ccccc2C2(CCN(Cc3cccnc3)C2)N1CC1CC1 (stereo not given),76.5
17,CC(C)OCCCNC(=O)CS(=O)(=O)Cc1ccc(C(C)(C)C)cc1,-27.8
18,COc1cc(N2CC[C@H](O)[C@@H]2Cc2ccccc2)ncn1,75.4
19,CC1(c2nccs2)CCN(C(=O)CCN2CCOCC2)CC1,23.3
20,O=C(c1ccc(Sc2ccccn2)cc1)N1CCCSCC1,-1.3
21,CCN1CCCC(C)(C(=O)NCc2nnnn2-c2ccccc2)C1 (stereo not given),-1.7
22,Cc1cnc(CNC(=O)[C@@]23CCO[C@@H]2CCN(c2ncccn2)C3)cn1,9.51
